# Bioassay records as filed in PubChem.
# TDP1 cell noCPT = qHTS for Inhibitors of human tyrosyl-DNA phosphodiesterase 1 (TDP1): qHTS in cells in absence of CPT | hit rate 15% among 420,000 | DT40 Tdp1-/- hTDP1 cells, no CPT, ATP luminescence, 48 h | Potency, µM (top dose mostly 46.2 µM), actives largely listed as inhibitors; note: nearly all actives have a fitted effect of over 55% in size
#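 A cellular qHTS used chicken DT40 cells lacking endogenous Tdp1 but carrying stably transfected human TDP1. Compounds were applied without camptothecin, and cell growth kinetics were judged by ATP-dependent luminescence after ≥48 hr.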
# HepG2 viability = qHTS for Inhibitors of TGF-b: Cytotox Counterscreen; HepG2 CAGA-GFP viability, ATP luminescence, 18 h; Potency, µM (series often up to 46.1 µM), usual class: cytotoxic; hit rate 0.76% among 410,000; AID 588856, 2011
#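 HepG2 CAGA-GFP cells (1000/well, DMEM with 1% FBS) received compound, then TGF-beta at 500 pg/mL final, and were incubated 18 hours at 37 degrees C. Viability was read by CellTiter-Glo luminescence. Media-only wells were set as complete cell-killing and DMSO as no toxicity.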
# TGFb SMAD3 inh = qHTS for Inhibitors of TGF-b | HepG2 CAGA-GFP TGF-b/SMAD3 reporter, GFP fluorescence, 18 h; TGF-beta stimulated, 500 pg/mL final | Potency, µM (top dose mostly 46.1 µM), usual class: inhibitors | hit rate 1.2% among 410,000; note: nearly all actives have a fitted effect of over 65% in size
#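 GFP signal (ex488/em500-530) from TGF-beta-stimulated HEPG2 CAGA-GFP cells, 500 pg/mL final, 18 h at 37 degrees C in DMEM plus 1% FBS, normalized to unstimulated and DMSO-stimulated controls.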
# ATXN2 expr inh = Primary qHTS for Inhibitors of ATXN expression; HEK-293 ATXN2-luciferase reporter, luminescence, 24 h; Potency, µM (series often up to 57 µM), hits mostly inhibitors; hit rate 0.72% among 360,000; note: nearly all actives have a fitted effect of over 55% in size
#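 qHTS (up to 57 uM final) was run with 24 h compound exposure of reporter cells at 37 °C. Each well was multiplexed: SteadyGlo luminescence measured ATXN2-luciferase expression after a fluorogenic Gly-Phe-AFC viability readout (25 uM final).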
# TDP1 cell CPT = qHTS for Inhibitors of human tyrosyl-DNA phosphodiesterase 1 (TDP1): qHTS in cells in presence of CPT; chicken DT40 Tdp1-/-;hTDP1 cells + 20 nM CPT, ATP luminescence, 48 h; hit rate 12% among 420,000; AID 686979, 2013; Potency, µM (top dose mostly 46.2 µM), usual class: inhibitors; note: nearly all actives have a fitted effect of over 55% in size
#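 Chicken DT40 Tdp1-/- cells stably complemented with human TDP1 were seeded at 400 cells/well in medium containing 20 nM camptothecin, exposed to pin-transferred compounds, and grown at 37 °C for at least 48 hr. Viability was read as ATP luminescence.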
# ATXN viability = Viability Counterscreen for Primary qHTS for Inhibitors of ATXN expression; hit rate 0.49% among 400,000; S2 cells (HEK-293 line with an ATXN2-luciferase reporter) viability, CellTiter-Fluor protease fluorescence, 24 h; Potency, µM (series often up to 56.7 µM), usual class: cytotoxic; note: nearly all actives have a fitted effect of over 40% in size
# A number is an active result; n = inactive; u = inconclusive; x = no result given. The list is not random: actives were taken first. Their share in the collection is about 17%. Calls come from the whole dose curve; as a rule, active = well fitted curve in the direction sought with a large enough effect; inconclusive = small, poorly fitted or top-dose-only effect, or another doubt; inactive = no such curve, though single readings can be large; an effect the other way counts as inactive or inconclusive.
SMILES,TDP1 cell noCPT,HepG2 viability,TGFb SMAD3 inh,ATXN2 expr inh,TDP1 cell CPT,ATXN viability
Cc1ccc(Nc2c(-c3ccc(N4CCOCC4)cc3)nc3cccc(C)n23)cc1,23µM,n,n,n,23µM,n
CCOc1cc(-c2ccc3c(c2)OCO3)cc(=[O+]CC)c2c(C)oc(C)c12,14µM,n,n,x,u,x
CS(=O)(=O)Nc1cccc(-c2ccc3ncnc(N4CCNCC4)c3c2)c1,u,x,x,x,15µM,x
Cc1ccc(C)c(OCCSc2nc3ccccc3n2CC(=O)N2CCOCC2)c1,u,n,n,n,n,u
COc1ccc(NC(=O)C2CCCN(S(=O)(=O)c3ccc4c(c3)CCCC(=O)N4)C2)c(OC)c1 (centres undefined),x,n,n,n,x,u
CC(C)c1ccc(Cn2ccc3c4c(N)nc(NC5CC5)nc4ccc32)cc1,3.35µM,x,x,24.3µM,4.73µM,x
Cc1ccc(OCC(=O)Nc2ccccc2F)cc1C,n,n,n,n,n,n
O=C(Nc1sc2c(c1C(=O)NCc1ccccc1)CCCC2)c1cc(=O)c2cc(Cl)ccc2o1,n,n,n,n,n,n
CC(C)CC(C)NNC(=O)c1cc2ccccc2[nH]1 (centres undefined),n,n,n,n,n,u
COC(=O)C(NC(=O)c1ccc(F)cc1)(Nc1ncc(S(=O)(=O)c2ccc([N+](=O)[O-])cc2)s1)C(F)(F)F (centres undefined),13µM,n,u,n,16µM,n
Cc1oc(-c2nc3ccccc3n2C)cc1C(=O)c1ccccc1,21µM,n,n,n,16µM,n
CCN(CC)C(=O)N1c2ccccc2C=Cc2ccccc21,10µM,n,n,n,9.2µM,u
CC1=C(C(=O)N(C)C)CC(CC(=O)NCc2ccco2)C(=O)N1Cc1ccccc1 (centres undefined),n,n,n,n,n,n
COC(=O)[C@H](Cc1ccccc1)NC(=O)Cn1ccc(NC(=O)OCc2ccccc2)nc1=O,u,n,n,n,u,n
Clc1ccc(N=c2ssnc2Cl)cc1,14.6µM,n,14.1µM,n,10.3µM,u
CCN(CC)CCn1c(=N)n(CC(O)c2ccc(OC)c(OC)c2)c2ccccc21 (centres undefined),n,n,n,n,n,u
Cc1cc2c([nH]c3ccccc32)c2c1OC(C)(C)C=C2,u,n,u,n,u,n
CC[N+]1(CC(=O)c2cccs2)CCCCC1,u,n,n,x,u,x
COc1cc(CN(C(=O)c2ccc(C)cc2)c2ccccn2)cc(OC)c1OC,20.6µM,n,n,n,18.4µM,u
CS(=O)(=O)Nc1cccc(NC(=O)C2Cc3c(-c4ccco4)ccnc3O2)c1 (centres undefined),13µM,n,n,n,u,n
O=C(NCC(=O)N1CCN(c2ccccc2O)CC1)C1CCCCC1,u,n,n,n,3.7µM,n
COC(=O)c1ccccc1NC(=O)N1CCC(N2CCN(Cc3ccc(F)cc3)C(=O)C2=O)CC1,n,n,n,n,n,u
COc1cccc(-c2cn3c(n2)sc2cc(C(=O)NC4CCCCC4)ccc23)c1,u,n,n,x,u,x
O=C(NCCN1CCN(c2ccccc2)CC1)C1CCN(S(=O)(=O)c2cccc3nonc23)CC1,u,n,n,n,n,n
C=C1CCN(C(CC(C)C)C(=O)OC)S(=O)(=O)c2ccccc21 (centres undefined),u,n,n,n,u,n
SMILES,TDP1 cell noCPT,HepG2 viability,TGFb SMAD3 inh,ATXN2 expr inh,TDP1 cell CPT,ATXN viability
Cc1ccc(S(=O)(=O)Nc2ccc3cn[nH]c3c2)cc1,u,n,n,x,n,n
Cc1ccc(CC2(C)C(=O)Nc3c(Cl)ccc(Cl)c32)cc1 (centres undefined),16µM,n,u,n,u,n
CCOc1ccc(-n2cc(C(=O)Nc3ccc(Cl)cn3)c3cc(OC)c(OC)cc3c2=O)cc1,n,n,n,n,2.91µM,u
Cc1ccccc1OCCSCc1nc2ccccc2[nH]1,u,n,u,n,16µM,n
CN(Cc1ccco1)c1ncnc2ccc(-c3cccnc3)cc12,18.4µM,x,x,x,14.6µM,x
COc1ccc(C(=O)C2CCCN(Cc3cccn3-c3cccnc3)C2)cc1OC (centres undefined),14.6µM,n,n,x,16.4µM,n
Cc1cc(N/N=C2/CCCc3ccccc32)nc2ccccc12,10µM,11µM,16µM,n,u,u
O=C(NCCCc1nc2ccccc2n1Cc1ccc(Cl)cc1)c1ccco1,16µM,n,x,x,u,x
